Assay outcomes from PubChem BioAssay.
DT40 TDP1 CPT: qHTS for Inhibitors of human tyrosyl-DNA phosphodiesterase 1 (TDP1): qHTS in cells in presence of CPT | chicken DT40 Tdp1-/-;hTDP1 cells + 20 nM CPT, ATP luminescence, 48 h | Potency, µM (top dose mostly 46.2 µM), for the others: at the highest dose activity change, negative = growth inhibition, hits mostly inhibitors | actives 12% (n = 420,000); note: nearly all actives have a fitted effect of over 55% in size
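Chicken DT40 Tdp1-/- cells complemented with human TDP1, 400 cells/well, exposed to compounds plus 20 nM camptothecin for at least 48 h at 37 C; viability read as ATP content by CellTiter-Glo luminescence.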
VP16 counter: VP16 counterscreen qHTS for inhibitors of ROR gamma transcriptional activity; actives 3.5% (n = 310,000); Potency, µM (doses to about 53.6 µM), for the others: at the top dose activity, negative = inhibition, usual class: inhibitors; Drosophila S2 Gal4-VP16 UAS-luciferase, luminescence, 20 h;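 note: Gal4-VP16 expression switched on by copper sulfate through the metallothionein promoter; nearly all actives have a fitted effect of over 50% in size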
RORgamma inh: qHTS for inhibitors of ROR gamma transcriptional activity; Nuclear receptor ROR-gamma (Mus musculus), P51450; Drosophila S2 Gal4-RORgamma UAS-luciferase reporter, 20 h; Potency, µM (highest dose often 53.6 µM), for the others: at the highest dose activity change, negative = inhibition, actives largely listed as inhibitors; actives 5.4% (n = 310,000); note: nearly all actives have a fitted effect of over 60% in size
Target sequence (P51450 whole entry, looked up, the tested form may be a part): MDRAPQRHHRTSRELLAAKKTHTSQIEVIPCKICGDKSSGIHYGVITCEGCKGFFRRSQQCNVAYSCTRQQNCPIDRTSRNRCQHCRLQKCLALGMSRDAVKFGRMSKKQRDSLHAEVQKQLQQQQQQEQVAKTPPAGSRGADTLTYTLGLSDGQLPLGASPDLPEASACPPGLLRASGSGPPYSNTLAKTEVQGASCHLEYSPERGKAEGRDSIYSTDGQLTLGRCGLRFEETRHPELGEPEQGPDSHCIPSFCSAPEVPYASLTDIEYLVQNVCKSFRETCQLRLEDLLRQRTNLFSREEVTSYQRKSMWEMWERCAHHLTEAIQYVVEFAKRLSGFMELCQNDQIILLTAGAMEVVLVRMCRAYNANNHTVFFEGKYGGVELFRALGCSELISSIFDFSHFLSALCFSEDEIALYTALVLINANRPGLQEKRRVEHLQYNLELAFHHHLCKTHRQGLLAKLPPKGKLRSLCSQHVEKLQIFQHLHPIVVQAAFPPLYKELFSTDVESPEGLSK
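Stable Schneider cell line, Gal4 DNA-binding domain fused to ROR gamma, UAS-luciferase. Cmpd 1 hr RT → CuSO4 700 uM final → 20 hr RT → luciferase reagent 10 min → luminescence.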
DT40 TDP1 no CPT: qHTS for Inhibitors of human tyrosyl-DNA phosphodiesterase 1 (TDP1): qHTS in cells in absence of CPT. DT40 Tdp1-/- hTDP1 cells, no CPT, ATP luminescence, 48 h. Potency, µM (series often up to 46.2 µM), inactives show at the top dose activity change, negative = growth inhibition, actives largely listed as inhibitors. actives 15% (n = 420,000). AID 686978, 2013; note: nearly all actives have a fitted effect of over 55% in size
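No-CPT arm: Tdp1-/-;hTDP1 DT40 cells (400/well) plus compounds, incubated ≥48 hr at 37 °C. Readout CellTiter-Glo luminescence.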
ELG1 DNA repair: qHTS screen for small molecules that inhibit ELG1-dependent DNA repair in human embryonic kidney (HEK293T) cells expressing luciferase-tagged ELG1. HEK293T ELG1-luciferase reporter, luminescence, 16 h; DNA damage induced by 5-fluorouridine. Potency, µM (doses to about 46.1 µM), without a hit: at the top dose activity change, negative = inhibition, hits mostly inhibitors. AID 504467, 2011. actives 2.3% (n = 330,000); note: nearly all actives have a fitted effect of over 55% in size
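Overnight (16 hr) co-exposure of 2,000 cells/well to 5-fluorouridine and compound at 37 °C preceded detection. Luciferase was quantified via ONE-Glo luminescence; loss of signal denotes inhibition.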
ALOX12 inh: Primary qHTS assay for inhibitors of human arachidonate 12S-lipoxygenase (ALOX12): Round 2. Polyunsaturated fatty acid lipoxygenase ALOX12 (Homo sapiens), P18054. purified 12hLO, xylenol orange hydroperoxide absorbance. Potency, µM (highest dose often 108 µM), for inactives: at the highest dose activity change, negative = inhibition, actives largely listed as inhibitors. actives 1.1% (n = 580,000). AID 1671190, 2021
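Purified human 12hLO at 150 nM in 25 mM Hepes, 0.01% Triton X-100, pH 7.0, preincubated 15 min at room temperature with compound. Reaction started with 40 uM arachidonic acid, 30 min at room temperature. Hydroperoxide measured by Fe-xylenol orange, 573/405 nm absorbance ratio.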
An asterisk follows results filed as active; ? = inconclusive; . = no result shown; [ ] = dose if it differs, or a comment. Hits are enriched below; roughly 15% of the tested compounds scored in any of these assays. Calls come from the whole dose curve; as a rule, active = well fitted curve in the direction sought with a large enough effect; inconclusive = small, poorly fitted or top-dose-only effect, or another doubt; inactive = no such curve, though single readings can be large; an effect the other way counts as inactive or inconclusive. % is set by controls: 0 for no effect and ±100 for the full control effect; potency is the fitted concentration of half-maximal effect.

SMILES	DT40 TDP1 CPT	VP16 counter	RORgamma inh	DT40 TDP1 no CPT	ELG1 DNA repair	ALOX12 inh
CC(O)(c1ccc(F)c(F)c1)c1nc(-c2cccc(C(=O)O)c2)cs1 (configuration not stated)	-27%	.	.	2%	.	-7%
C=C(C)CN(Cc1ccccc1)C(=S)Nc1ccccc1	18%	?	?	-13%	?	-16%
CCc1noc(-c2cn(C3CCN(C(=O)c4ccc(Cl)s4)CC3)nn2)n1	.	.	.	.	.	24%
C[C@H](CO)N1C[C@H](C)[C@H](CN(C)Cc2ccncc2)Oc2ccc(NC(=O)Nc3ccc(C(F)(F)F)cc3)cc2CC1=O	3.3µM*	.	.	4.6µM*	?	-4%
O=C(NC(=S)NCc1ccccc1)c1cccc(Cl)c1	-6%	7.1µM*	6.3µM*	?	-3%	28µM*
CCOC(=O)N1CCN(c2ccc(S(=O)(=O)N(Cc3ccccc3)Cc3ccccc3)cn2)CC1	13µM*	?	41%	13µM*	?	-12%
Cc1ccc(NC2=NC(=S)N(CC#N)C23CCCCC3)cc1	-17%	-20%	18µM*	?	9%	33%[57.4 µM]
COc1ccc(-c2cnc3n[nH]c(-c4ccccc4)c3n2)cc1	.	.	.	.	.	-4%[176 µM]
Cc1ccc(CNCCN(C)C)s1	.	.	.	.	.	-21%
Cn1cc([C@@H](NC(=O)c2scc3c2CCCC3)C2CC(O)C2)cn1 (some centres not stated)	.	.	.	.	.	48%
Cc1ccc(NS(=O)(=O)c2cccc(C(=O)NCC(c3cccs3)N(C)C)c2)cc1 (configuration not stated)	16µM*	1%	25%	?	-17%	?
Clc1cc(Br)ccc1OCCCNCc1ccccc1	21µM*	-7%	-8%	?	-9%	?
S=C(NCc1ccccn1)Nc1ccc(Cl)c(Cl)c1	16µM*	5µM*	2.5µM*	?	11%	?
CCCN1C(=O)C2(C(C(=O)c3ccc(C)o3)=C(O)C(=O)N2CCN(C)C)c2ccccc21 (configuration not stated)	.	.	.	.	.	-5%
CCS(=O)(=O)Nc1ccc2[nH]c(O)c(C(=Nc3ccc(CN4CCCCC4)cc3)c3ccccc3)c2c1	.	.	.	.	.	-30%[57.4 µM]
CC(C)CN1C(=O)c2cccn2CC1C(=O)O (configuration not stated)	.	.	.	.	.	23%
O=C(/C=C/c1ccco1)NC(=S)Nc1ccccc1N1CCCC1	?	?	?	21µM*	-7%	?
CCN(CC)C(=O)C1CCN(c2cc(C)nc3c(-c4ccc(OC)c(OC)c4)c(C)nn23)CC1	-26%	.	.	?	.	-16%
COCCn1ncc(N2CCCC(CC(=O)Nc3ccccc3OC)C2)cc1=O (configuration not stated)	.	.	.	.	.	38%
O=C1CSc2ccc(C(=O)Nc3cccc4ccccc34)cc2N1	.	.	.	.	.	6%
CC(C)(C)C1CCC(=O)N(CCSc2ccccc2)CC1 (configuration not stated)	?	-12%	28%	?	?	-8%
Nc1cccc2nc3ccccc3cc12	6.5µM*	?	14µM*	?	23µM*	.
CCC(C)NC(=O)Cn1c(-c2ccc(F)cc2)nc(C)cc1=O (configuration not stated)	.	.	.	.	.	1%
Cc1ccc(NC(=O)c2ccc3ccccc3n2)c(Cl)c1	.	.	.	.	.	-29%
Cc1nc(C)n(CCCn2ccnc2-c2cc3n(n2)CCCNC3)n1	.	.	.	.	.	64%
SMILES	DT40 TDP1 CPT	VP16 counter	RORgamma inh	DT40 TDP1 no CPT	ELG1 DNA repair	ALOX12 inh
COc1cc2[nH]c(=S)nc(NCc3cccnc3)c2cc1OC	-11%	-6%	1%	7%	?	0%
c1ccc([C@@H]2C[C@H]2c2nc(C3CCOCC3)n[nH]2)cc1	.	.	.	.	.	39%
CCOc1ccc(CCNC(=O)c2cc3c(=O)oc4ccc(C)cc4c3s2)cc1OCC	13µM*	.	.	?	.	?
CCC(CC)C(CNC(=O)c1cccc(Cl)c1Cl)N1CCOCC1 (configuration not stated)	.	.	.	.	.	-3%
CCOC(=O)c1c(NC(=O)C2c3ccccc3Oc3ccccc32)sc(C(=O)N(CC)CC)c1C	18µM*	-29%	-7%	23µM*	?	4%
CCNc1ncc2nc(-c3cc(F)cc(F)c3)c(=O)n(CCc3ccccc3)c2n1	?	-28%	24%	?	.	11µM*
Cc1oncc1C(=O)Nc1ccc(C(F)(F)F)cc1	7.3µM*	14%	?	9.2µM*	?	-30%
O=C(CN(c1cc(C(F)(F)F)ccc1Cl)S(=O)(=O)c1ccccc1)NCCc1ccccc1	?	.	.	21µM*	.	?
O=C(Nc1nccs1)c1ccc2ccccc2c1	-2%	6.3µM*	7.9µM*	-17%	?	4%
CC(C)C(C)NC(=O)CCn1cnc2c1c(=O)n(C)c(=O)n2C (configuration not stated)	.	.	.	.	.	-13%
CCCNC(=O)C1CCC(Cn2c(=O)c3sccc3n(Cc3ccccc3C)c2=O)CC1 (configuration not stated)	-13%	.	.	-23%	.	2%
COc1ccc(N(CC(=O)Nc2ccc(C)cc2C)S(=O)(=O)c2c(C)n[nH]c2C)cc1	-11%	0%	-3%	18µM*	3%	19%
CN(C)c1ccc(NC(=O)CN2CCN(c3ccc([N+](=O)[O-])c4cnccc34)CC2)cc1	.	.	.	.	.	-17%
CC(=O)c1ccccc1OCCOC(=O)c1cccc(CS(C)(=O)=O)c1	.	.	.	.	.	-40%
COc1ccc(S(=O)(=O)Nc2cccc3c2O[C@H](CN(C)S(=O)(=O)c2cccs2)[C@@H](C)CN([C@H](C)CO)C3=O)cc1	?	.	.	-11%	8%	-23%
